The text below walks through data of ChEMBL document CHEMBL3988442, “University of Dundee, Small-Polar-MMV Screening Library” (2021).

Design in all cases: scale not given: direction of the effect not stated beside the values
Assay [1] addresses Protein translocase subunit SecA (Escherichia coli (strain K12)) (UniProt P10408). Description: Assay to Identify E. coli SecA ATPase Inhibitors. It counts as functional. Particulars: 30 µM.
Assay [2] concerns the target T1, Ubiquitin-activating enzyme e1, putative (Leishmania donovani (strain BPK282A1)) (UniProt E9BSI1).
T1 sequence (whole entry): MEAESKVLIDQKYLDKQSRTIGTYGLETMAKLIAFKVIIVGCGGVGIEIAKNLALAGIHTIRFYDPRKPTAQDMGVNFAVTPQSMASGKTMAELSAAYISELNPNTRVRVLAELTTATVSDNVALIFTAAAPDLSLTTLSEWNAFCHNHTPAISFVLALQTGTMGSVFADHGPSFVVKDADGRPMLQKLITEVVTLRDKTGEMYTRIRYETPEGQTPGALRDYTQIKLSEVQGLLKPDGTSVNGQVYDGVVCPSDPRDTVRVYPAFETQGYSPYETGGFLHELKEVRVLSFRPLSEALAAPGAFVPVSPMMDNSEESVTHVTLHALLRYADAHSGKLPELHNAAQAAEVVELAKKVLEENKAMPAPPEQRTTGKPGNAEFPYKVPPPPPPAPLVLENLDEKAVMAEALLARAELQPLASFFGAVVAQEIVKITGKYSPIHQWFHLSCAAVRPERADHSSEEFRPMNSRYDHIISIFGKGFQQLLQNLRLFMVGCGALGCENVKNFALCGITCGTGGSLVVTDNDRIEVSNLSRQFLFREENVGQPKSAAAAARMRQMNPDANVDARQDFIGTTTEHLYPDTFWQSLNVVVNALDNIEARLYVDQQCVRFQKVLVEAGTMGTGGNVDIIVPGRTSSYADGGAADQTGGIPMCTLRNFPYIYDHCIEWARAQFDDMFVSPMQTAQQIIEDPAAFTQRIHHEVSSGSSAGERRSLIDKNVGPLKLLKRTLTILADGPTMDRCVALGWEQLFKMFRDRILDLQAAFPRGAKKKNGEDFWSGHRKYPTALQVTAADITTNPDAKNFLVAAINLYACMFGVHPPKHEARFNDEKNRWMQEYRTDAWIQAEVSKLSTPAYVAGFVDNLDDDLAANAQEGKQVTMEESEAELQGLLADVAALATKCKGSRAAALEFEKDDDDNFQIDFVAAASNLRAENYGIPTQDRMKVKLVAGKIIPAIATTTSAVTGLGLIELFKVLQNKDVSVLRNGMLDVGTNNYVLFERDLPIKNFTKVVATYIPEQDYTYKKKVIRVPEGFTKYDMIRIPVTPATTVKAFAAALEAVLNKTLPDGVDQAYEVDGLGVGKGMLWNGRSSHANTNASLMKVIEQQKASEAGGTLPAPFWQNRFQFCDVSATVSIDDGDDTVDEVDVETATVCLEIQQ
Description: Leishmania donovani Ubiquitin Activating Enzyme (LdE1). It counts as functional. Particulars: 30 µM.

Assay [3] addresses AMP-activated protein kinase, AMPK (Homo sapiens) (UniProt P54646+O43741+P54619+Q9UGJ0+Q9Y478+Q13131+Q9UGI9). Description: AMP-dependent Kinase enzyme assay. An in vitro enzyme assay that detects ADP turnover that is directly proportional to AMPK activity. This uses naive AMPK that is activated during the assay with MK-8722. The class given is functional. Particulars: 30 µM.
Assay [4] concerns the target Sialic acid-binding Ig-like lectin 9 (Homo sapiens) (UniProt Q9Y336). Description: Hs-Siglec9 ALPHAscreen SOP 20170721. The note with it: 10 µM.
Another assay deals with Trypanosoma cruzi. Description: Trypanosoma cruzi phosphomannomutase and mannose-1-phosphate guanylyltransferase assay. It counts as functional. The note with it: 10 µM.
In assay [5] the target is T2, Arginase-2, mitochondrial (Homo sapiens) (UniProt P78540).
T2 sequence (whole entry): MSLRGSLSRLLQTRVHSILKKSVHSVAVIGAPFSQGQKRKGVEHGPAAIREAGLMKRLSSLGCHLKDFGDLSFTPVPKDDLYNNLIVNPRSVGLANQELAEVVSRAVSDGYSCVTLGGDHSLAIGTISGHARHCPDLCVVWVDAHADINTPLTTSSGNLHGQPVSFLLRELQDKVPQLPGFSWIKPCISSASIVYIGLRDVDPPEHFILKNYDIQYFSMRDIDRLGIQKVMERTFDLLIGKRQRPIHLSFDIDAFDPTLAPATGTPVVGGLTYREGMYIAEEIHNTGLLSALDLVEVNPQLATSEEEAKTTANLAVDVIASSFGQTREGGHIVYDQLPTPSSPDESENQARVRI
Description: in vitro enzyme assay to detect the production of urea directly proportional to the activity of Arginase II. Also: in the data most compounds retested in dose-response had high values. The class given is functional. The note with it: 33.3 µM.

The target in assay [6] is T3, Proteasome subunit beta (Trypanosoma cruzi) (UniProt O96673).
T3 sequence (whole entry): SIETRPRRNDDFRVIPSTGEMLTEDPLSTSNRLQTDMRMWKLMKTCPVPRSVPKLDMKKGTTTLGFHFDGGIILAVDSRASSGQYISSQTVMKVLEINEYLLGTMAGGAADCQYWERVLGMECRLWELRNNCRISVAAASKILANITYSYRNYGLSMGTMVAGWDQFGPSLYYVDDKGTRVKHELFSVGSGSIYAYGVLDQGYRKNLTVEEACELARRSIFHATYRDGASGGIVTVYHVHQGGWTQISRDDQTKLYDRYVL
Kind of assay: Trypanosoma cruzi proteasome chymotrypsin-like activity (TcProtChymo) assay. Also: in the data most compounds retested in dose-response had high values. It counts as functional. Particulars: 9.37 µM.

For the next assay, the species on record is Homo sapiens. Kind of assay: To identify inhibition of the IFN signalling (Jak-Stat) pathway via expression of an eGFP reporter gene under the control of an IFN-stimulated response element (ISRE) containing MxA promoter. The note with it: 30 µM. It counts as functional. On the technique in general: A reporter such as luciferase makes a cellular process visible.

Assay [7] addresses T4, Tyrosyl-tRNA synthetase, putative (Trypanosoma cruzi (strain CL Brener)) (UniProt Q4DSP6).
T4 sequence (whole entry): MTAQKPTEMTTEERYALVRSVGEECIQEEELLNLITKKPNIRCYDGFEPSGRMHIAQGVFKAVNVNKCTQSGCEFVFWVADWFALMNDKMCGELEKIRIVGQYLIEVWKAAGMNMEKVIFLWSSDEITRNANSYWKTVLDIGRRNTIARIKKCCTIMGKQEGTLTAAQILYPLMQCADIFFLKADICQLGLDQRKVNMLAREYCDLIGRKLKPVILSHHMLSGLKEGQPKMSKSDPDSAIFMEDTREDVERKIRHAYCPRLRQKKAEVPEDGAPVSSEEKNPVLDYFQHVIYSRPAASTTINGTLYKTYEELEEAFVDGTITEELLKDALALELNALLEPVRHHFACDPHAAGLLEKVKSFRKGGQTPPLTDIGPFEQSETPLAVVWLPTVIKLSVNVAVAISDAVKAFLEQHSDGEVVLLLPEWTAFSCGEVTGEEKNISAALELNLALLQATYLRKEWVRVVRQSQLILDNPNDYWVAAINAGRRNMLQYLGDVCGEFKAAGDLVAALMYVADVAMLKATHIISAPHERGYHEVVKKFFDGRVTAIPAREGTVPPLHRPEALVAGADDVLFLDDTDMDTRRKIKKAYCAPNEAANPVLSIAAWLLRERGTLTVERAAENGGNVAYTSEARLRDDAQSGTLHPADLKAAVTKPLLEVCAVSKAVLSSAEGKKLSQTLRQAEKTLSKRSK
Kind of assay: Trypanosoma cruzi tyrosyl tRNA synthetase (TcYRS) _High Tyrosine SOP. Also: in the data most compounds retested in dose-response had high values. The class given is functional. The note with it: 30 µM.

Assay [8] deals with T4, Tyrosyl-tRNA synthetase, putative (Trypanosoma cruzi (strain CL Brener)). Kind of assay: Trypanosoma cruzi tyrosyl tRNA synthetase (TcYRS) SOP. It counts as functional. Particulars: 30 µM.
The target in assay [9] is Chromo domain-containing protein 1 (Saccharomyces cerevisiae (strain ATCC 204508 / S288c) (Baker's yeast)) (UniProt P32657). Kind of assay: ScCHD-1 Enzyme Inhibition Assay. Also: in the data most compounds retested in dose-response had high values. The class given is functional. The note with it: 30 µM.

For some of these results: Measured potencies and affinities stand elsewhere.

Sequence of Protein translocase subunit SecA (Escherichia coli (strain K12)) (P10408 whole entry): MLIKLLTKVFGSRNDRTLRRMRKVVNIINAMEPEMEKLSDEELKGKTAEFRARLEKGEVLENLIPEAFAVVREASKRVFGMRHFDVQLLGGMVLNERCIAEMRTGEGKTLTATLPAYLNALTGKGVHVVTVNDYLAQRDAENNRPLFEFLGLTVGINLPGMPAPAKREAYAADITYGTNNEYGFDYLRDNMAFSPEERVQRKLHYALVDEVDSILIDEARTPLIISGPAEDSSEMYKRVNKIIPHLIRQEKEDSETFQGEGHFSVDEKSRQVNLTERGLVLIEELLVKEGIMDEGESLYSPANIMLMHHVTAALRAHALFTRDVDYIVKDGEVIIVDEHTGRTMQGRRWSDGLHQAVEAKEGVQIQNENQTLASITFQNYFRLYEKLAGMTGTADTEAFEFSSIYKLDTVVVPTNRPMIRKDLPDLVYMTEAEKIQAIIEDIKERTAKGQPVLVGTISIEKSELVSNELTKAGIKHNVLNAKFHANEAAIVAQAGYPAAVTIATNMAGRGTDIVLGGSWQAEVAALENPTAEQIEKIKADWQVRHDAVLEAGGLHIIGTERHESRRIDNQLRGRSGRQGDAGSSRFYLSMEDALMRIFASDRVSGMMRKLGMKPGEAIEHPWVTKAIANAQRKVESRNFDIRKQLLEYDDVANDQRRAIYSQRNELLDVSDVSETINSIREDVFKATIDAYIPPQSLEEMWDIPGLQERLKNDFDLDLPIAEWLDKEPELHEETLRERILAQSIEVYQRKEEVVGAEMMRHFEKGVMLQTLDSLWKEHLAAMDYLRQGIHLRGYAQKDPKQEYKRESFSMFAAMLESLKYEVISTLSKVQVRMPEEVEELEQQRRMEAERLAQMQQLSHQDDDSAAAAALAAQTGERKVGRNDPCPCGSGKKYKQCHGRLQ
Sequence of Sialic acid-binding Ig-like lectin 9 (Homo sapiens) (Q9Y336 whole entry): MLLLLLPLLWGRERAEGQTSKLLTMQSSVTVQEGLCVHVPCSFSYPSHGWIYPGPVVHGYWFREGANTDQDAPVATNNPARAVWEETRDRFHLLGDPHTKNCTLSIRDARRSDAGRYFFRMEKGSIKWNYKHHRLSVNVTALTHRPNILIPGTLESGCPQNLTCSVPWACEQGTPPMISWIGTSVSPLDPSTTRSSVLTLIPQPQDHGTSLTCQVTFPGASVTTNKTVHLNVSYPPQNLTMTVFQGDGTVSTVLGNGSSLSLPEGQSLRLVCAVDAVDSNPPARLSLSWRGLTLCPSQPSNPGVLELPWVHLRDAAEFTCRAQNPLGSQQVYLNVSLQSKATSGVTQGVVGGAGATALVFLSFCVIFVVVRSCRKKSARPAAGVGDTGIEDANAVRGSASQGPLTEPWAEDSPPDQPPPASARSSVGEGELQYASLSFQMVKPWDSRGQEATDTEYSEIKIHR
Sequence of Chromo domain-containing protein 1 (Saccharomyces cerevisiae (strain ATCC 204508 / S288c) (Baker's yeast)) (P32657 whole entry, the tested form may be a part): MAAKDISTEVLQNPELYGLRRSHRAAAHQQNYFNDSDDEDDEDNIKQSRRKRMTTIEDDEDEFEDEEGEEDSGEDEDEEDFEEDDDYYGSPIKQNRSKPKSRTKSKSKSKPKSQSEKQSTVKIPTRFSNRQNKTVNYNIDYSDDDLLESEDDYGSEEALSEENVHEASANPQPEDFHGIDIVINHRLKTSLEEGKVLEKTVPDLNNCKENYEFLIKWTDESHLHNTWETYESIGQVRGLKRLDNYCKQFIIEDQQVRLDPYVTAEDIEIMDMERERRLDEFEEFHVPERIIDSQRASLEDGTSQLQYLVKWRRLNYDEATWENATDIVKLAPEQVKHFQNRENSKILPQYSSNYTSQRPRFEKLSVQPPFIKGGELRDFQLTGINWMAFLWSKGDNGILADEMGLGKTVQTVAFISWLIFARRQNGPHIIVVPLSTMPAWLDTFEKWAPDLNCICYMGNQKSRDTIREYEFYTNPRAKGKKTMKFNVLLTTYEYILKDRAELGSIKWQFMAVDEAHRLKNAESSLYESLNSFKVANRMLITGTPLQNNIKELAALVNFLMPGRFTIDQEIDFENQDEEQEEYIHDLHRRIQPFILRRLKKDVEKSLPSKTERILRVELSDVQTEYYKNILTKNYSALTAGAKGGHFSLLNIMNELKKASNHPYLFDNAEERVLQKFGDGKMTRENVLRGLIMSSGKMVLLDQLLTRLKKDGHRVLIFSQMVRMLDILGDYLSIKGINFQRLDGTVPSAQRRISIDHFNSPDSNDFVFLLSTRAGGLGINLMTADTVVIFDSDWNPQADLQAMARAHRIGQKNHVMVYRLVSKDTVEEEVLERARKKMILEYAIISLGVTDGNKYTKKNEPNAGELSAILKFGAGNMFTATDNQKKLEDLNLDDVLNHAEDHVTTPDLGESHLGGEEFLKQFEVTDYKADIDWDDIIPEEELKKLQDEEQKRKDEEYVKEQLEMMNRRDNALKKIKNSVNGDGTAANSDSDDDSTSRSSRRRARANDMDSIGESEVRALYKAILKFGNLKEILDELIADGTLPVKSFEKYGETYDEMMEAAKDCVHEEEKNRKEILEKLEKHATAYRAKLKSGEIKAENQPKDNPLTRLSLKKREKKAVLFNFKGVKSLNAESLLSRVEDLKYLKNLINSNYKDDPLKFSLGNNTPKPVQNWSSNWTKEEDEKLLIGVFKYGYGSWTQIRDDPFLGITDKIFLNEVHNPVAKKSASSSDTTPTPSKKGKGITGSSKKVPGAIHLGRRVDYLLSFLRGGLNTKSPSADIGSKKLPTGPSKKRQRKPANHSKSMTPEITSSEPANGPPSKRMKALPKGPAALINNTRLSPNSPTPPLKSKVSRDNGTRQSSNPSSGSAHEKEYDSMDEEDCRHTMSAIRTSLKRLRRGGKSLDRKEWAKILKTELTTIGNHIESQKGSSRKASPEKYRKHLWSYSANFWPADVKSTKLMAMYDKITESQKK

As for `CC(=O)NCCNC(=O)c1cnc(-c2ccccc2)nc1`, the Percent Effect in assay [1] was -2.95%; in assay [2], 2.7%; in assay [3], 0.346%; in assay [4] it was 11.7%; with Trypanosoma cruzi, -4.59%; in [5], 4.22%. Moreover, the Percent Effect in assay [6] was 3.35%; in the assay listed under Homo sapiens, 0.496%; in assay [7], 6.45%; in [8], 11.1%; in [9], -5.21%.
As for `Fc1ccc(CN2CCCN(Cc3cscn3)CC2)cc1`, the Percent Effect in assay [1] was -1.59%; in assay [2], 18.2%; in assay [3], -0.0725%; in assay [4] it was -10.1%; in the assay with Trypanosoma cruzi, -1.27%; in [5], 1.05%. Moreover, the Percent Effect in [6] was 9.46%; in the assay listed under Homo sapiens, 30.6%; in assay [7] it was 8.57%; in [8], 25.9%; in assay [9], -21.9%.
As to `CC(=O)N1CCC2(CC1)CC[C@@]1(C(=O)N(C)C)CN(S(C)(=O)=O)C[C@@H]21`, the Percent Effect in assay [1] was 0.456%; in [2], 18.9%; in assay [3], -1.01%; in assay [4], 10.2%; with Trypanosoma cruzi it was 2.83%; in [5] it was 12.7%. For the same compound, the Percent Effect was 4.38% in [6]; 28.4% in the assay listed under Homo sapiens; 3.23% in assay [7]; 18.5% in assay [8]; -8.55% in assay [9].
On to `Cc1ccc(S(=O)(=O)Nc2ccc(=O)n(C)c2)cc1`, for which the Percent Effect in assay [1] was -2.01%; in [2] it was 20.2%; in [3], -48.5%; in [4] it was -4.13%; in the assay with Trypanosoma cruzi, 2.55%; in [5], 4.18%. The Percent Effect in assay [6] was 17.1%; in the assay listed under Homo sapiens, 36%; in [7], 6.4%; in assay [8], 13.9%; in assay [9] it was -4.02%.
As for `CC(O)CC(C)(C)CNC(=O)NCc1cccc(-n2cncn2)c1` (stereo unspecified), the Percent Effect is -3.57% in assay [1]; -2.7% in [2]; -0.791% in assay [3]; 7.51% in [4]; 2.64% in the assay on Trypanosoma cruzi; 4.22% in assay [5]. Moreover, the Percent Effect in assay [6] is 9.53%; in the assay listed under Homo sapiens, -9.29%; in assay [7] it was 0%; in [8] it was 1.24%; in assay [9], -0.141%.
In the case of `CCn1ccnc1CN1CCC(CNC(=O)c2ccc(C)nc2)C1` (stereo unspecified), the Percent Effect in assay [1] is -0.749%; in assay [2] it was 10.4%; in assay [3], 4.72%; in assay [4], 15.7%; in the assay on Trypanosoma cruzi, 6.39%; in assay [5], -1.38%. Also, the Percent Effect in assay [6] was 12%; in the assay filed under Homo sapiens, 15.6%; in assay [7], 8.6%; in assay [8], 16.1%; in [9] it was -3.08%.
Turning to `CC(NCc1ccccc1Br)c1ccc2[nH]c(=O)[nH]c2c1` (stereo unspecified), the Percent Effect is -1.71% in [1]; -18.9% in assay [2]; -5.22% in assay [3]; 10.9% in [4]; 5.19% in the assay with Trypanosoma cruzi; -0.401% in [5]. The Percent Effect was -0.18% in [6]; 25.5% in the assay filed under Homo sapiens; -0.493% in [7]; 6.17% in [8]; -4.59% in assay [9].
In the case of `O=C(c1cc(COc2ccc3c(c2)OCO3)[nH]n1)N1CCCC1`, the Percent Effect is -4.35% in assay [1]; -5.48% in assay [2]; 4.54% in assay [3]; 2.19% in [4]; -5.56% in the assay on Trypanosoma cruzi; 4.39% in assay [5]. In addition, the Percent Effect in [6] was 21.7%; in the assay listed under Homo sapiens, 14.2%; in [7], 3.12%; in assay [8], 6.17%; in assay [9] it was -1.77%.
For the compound `O=C(Cn1cc(I)cn1)N1CCc2ccccc2C1`, the Percent Effect in assay [1] was 0.654%; in assay [2], -12%; in assay [3], 6.11%; in [4], 2.56%; with Trypanosoma cruzi it was -2.55%; in [5], -10%. Moreover, the Percent Effect was 6.1% in assay [6]; 2.17% in the assay listed under Homo sapiens; 2.12% in assay [7]; -2.56% in assay [8]; -2.67% in [9].
As to `Cc1ncc(CNC(=O)Nc2cc(C(F)(F)F)c[nH]c2=O)s1`, the Percent Effect in assay [1] was -6.87%; in [2], -1.39%; in assay [3], -10.2%; in assay [4] it was -4.64%; in the assay on Trypanosoma cruzi, -5.34%; in assay [5], 2.65%. Moreover, the Percent Effect in assay [6] was 18.2%; in the assay filed under Homo sapiens, -11.2%; in assay [7] it was -1.05%; in assay [8], -2.56%; in [9], 0.478%.
In the case of `Cc1ccoc1C(=O)N1C[C@H]2CCC[C@@]2(COCc2ccncc2)C1`, the Percent Effect in assay [1] was -1.22%; in assay [2], 18.2%; in [3], -2.61%; in assay [4], 3.02%; in the assay with Trypanosoma cruzi, 2.66%; in assay [5], -3.23%. Moreover, the Percent Effect was -2.44% in assay [6]; 1.6% in the assay listed under Homo sapiens; 5.29% in [7]; 11.5% in assay [8]; -4.37% in assay [9].
